This is part of a sample that, as a whole, favours compounds with a hit. Of some 83,000 tested, about 20% had one in any assay.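 Assay: single dose, 48 h. Readout: percent growth (0 = no net growth; negative = cell death). Active: <10.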 A number with no mark means an inactive call. Calls of active or inactive are those of the source.
Key:
Assay in all cases: NCI-60 one-dose screen, 48 h (100 = growth as untreated, 0 = no growth, -100 = all killed)
Details in all cases: 10 µM unless noted
SR leukemia = system: SR leukemia
OVCAR-8 ovarian = system: OVCAR-8 ovarian
OVCAR-5 ovarian = system: OVCAR-5 ovarian
OVCAR-4 ovarian = system: OVCAR-4 ovarian
IGROV1 ovarian = system: IGROV1 ovarian
OVCAR-3 ovarian = system: OVCAR-3 ovarian
HS 578T breast = system: HS 578T breast
NCI/ADR-RES ovarian = system: NCI/ADR-RES ovarian
T-47D breast = system: T-47D breast
BT-549 breast = system: BT-549 breast
MDA-MB-435 melanoma = system: MDA-MB-435 melanoma
SW-620 colon = system: SW-620 colon
MCF7 breast = system: MCF7 breast
HCT-116 colon = system: HCT-116 colon
HCC-2998 colon = system: HCC-2998 colon
KM12 colon = system: KM12 colon

Row | Compound | growth (SR leukemia) | growth (OVCAR-8 ovarian) | growth (OVCAR-5 ovarian) | growth (OVCAR-4 ovarian) | growth (IGROV1 ovarian) | growth (OVCAR-3 ovarian) | growth (HS 578T breast) | growth (NCI/ADR-RES ovarian) | growth (T-47D breast) | growth (BT-549 breast) | growth (MDA-MB-435 melanoma) | growth (SW-620 colon) | growth (MCF7 breast) | growth (HCT-116 colon) | growth (HCC-2998 colon) | growth (KM12 colon)
1 | N#C/C(=C\c1ccc(Br)cc1)n1nnc2cc(Cl)c(Cl)cc21 | 10% | 22.2% | 46.2% | 21.6% | 23.3% | 5.17% (active) | 51.3% | 7.03% (active) | 18% | 22.5% | -18.2% (active) | 19.2% | 6.51% (active) | 22.2% | 35.3% | 29.7%
2 | N=C(N)c1ccc(-c2ccc(/C=C/c3ccccc3)s2)cc1 | 1.05% (active) | 8.3% (active) | 13.1% | -24.8% (active) | -62.6% (active) | -25.5% (active) | 57.4% | -12.5% (active) | 37.8% |  | -34.9% (active) | -67.1% (active) | -74.2% (active) | -79% (active) | -63.7% (active) | -47.1% (active)
3 | NS(=O)(=O)Oc1ccc(NC(=O)C23CC4CC(CC(C4)C2)C3)cc1Cl | 99% | 98.4% | 101% | 83.9% | 95.9% | 103% |  | 93.6% |  | 99.3% | 99.5% | 106% | 97.3% | 107% | 103% | 95.8%
4 | N#C/C=C(\c1ccc([N+](=O)[O-])cc1)n1nnc2cc(Cl)c(Cl)cc21 | 13% | 15.7% | 10.1% | 0.234% (active) | -43% (active) | -48% (active) | 27.8% | -4.34% (active) | 28.5% | 33.7% | 7.64% (active) | -34.8% (active) | 1.7% (active) | -52.7% (active) | 19.9% | -81.1% (active)
5 | Cl.Fc1c[c-]c(-c2ccccn2)c(F)c1.[Pt].c1ccc([PH+](C[PH+](c2ccccc2)c2ccccc2)c2ccccc2)cc1 | -25.4% (active) | -19.6% (active) | -81.8% (active) | -93.4% (active) | -75.9% (active) | -93.8% (active) | -25.2% (active) | -38.8% (active) | -56.2% (active) | -85% (active) | -83.3% (active) | -78.1% (active) | -83.7% (active) | -83.4% (active) | -87.4% (active) | -82% (active)
6 | CC(C)(C)c1ccc(C(=O)Nc2sc3c(c2C(N)=O)CCC(=O)C3)cc1 | 11.1% | 8.88% (active) | 12.3% | -91.1% (active) | -21.6% (active) | -78.8% (active) | -12% (active) | -0.603% (active) | -13.7% (active) | -10.3% (active) | -45.2% (active) | -36.7% (active) | 3.05% (active) | -30.5% (active) | 17.1% | -55.6% (active)
7 | Nc1nc(Nc2ccc(Cl)cc2)nn1S(=O)(=O)c1ccc(-c2ccc(F)cc2)cc1 | 85.5% | 83.8% | 85.7% | 89.4% | 76.2% | 92.1% | 79.6% | 83.3% |  |  | 91% | 95.5% | 58.2% | 75.1% | 82.9% | 61.2%
8 | Cl.Fc1c[c-]c(-c2ccccn2)c(F)c1.[Pt].c1ccc(P(c2ccccc2)C([PH+](c2ccccc2)c2ccccc2)[PH+](c2ccccc2)c2ccccc2)cc1 | 23.3% | 16.3% | 22% | 17.2% | 19.1% | 11% | 12% | 84.2% |  | 26.6% | 12.9% | 14.7% | 4.74% (active) | 8.7% (active) | 24.6% | 11.4%
9 | Cl.[Pt].[c-]1ccccc1-c1ccccn1.c1ccc(P(c2ccccc2)C([PH+](c2ccccc2)c2ccccc2)[PH+](c2ccccc2)c2ccccc2)cc1 | 20.4% | 15.6% | 22.7% | 21.3% | 17.2% | 11.6% | 7.92% (active) | 60.7% | 27.8% | 27% | 4.42% (active) | 13.6% | 3.15% (active) |  | 24.9% | 5.04% (active)
10 | N#C/C(=C\c1ccc2c(c1)OCO2)n1nnc2ccccc21 | 28% | 17.7% | -17.5% (active) | 34.2% | 4.33% (active) | -69% (active) | -4.27% (active) | 6.26% (active) | 26.2% | 30.3% | -69.1% (active) | 12% | 10.3% | 5.72% (active) | -9.93% (active) | -16.2% (active)
11 | N=C(N)c1ccc(-c2ccc(-c3ccc(Cl)cc3Cl)o2)cc1 | 2.97% (active) | -23.5% (active) | 16% | -38.1% (active) | -76.6% (active) | -40.2% (active) | 29.7% | -46.8% (active) | 57.6% | 94.7% | -63.6% (active) | -67.3% (active) | -73.7% (active) | -68.8% (active) | -93.2% (active) | -77.7% (active)
12 | O=[N+]([O-])c1ccc(-c2cc3c(Nc4ccc(Sc5nc6ccccc6s5)c(Cl)c4)ncnc3s2)cc1 | 38.7% | 23.5% | 49.9% | 35.2% | 43.8% | 14.7% | 87.8% | 60.3% | 37.1% | 87.6% | 30.8% | 49.5% | 16.2% | 11.9% | 49.7% | 35.1%
13 | Cl.Fc1c[c-]c(-c2ccccn2)c(F)c1.[Pt].c1ccc([PH+](c2ccccc2)c2ccccc2[PH+](c2ccccc2)c2ccccc2)cc1 | -6.47% (active) | -44.5% (active) | -94.3% (active) | -97.3% (active) | -77.9% (active) | -96.4% (active) | -50.3% (active) | -35.5% (active) | -80.2% (active) | -70.2% (active) | -93.5% (active) | -81.6% (active) | -79.3% (active) | -68% (active) | -76.6% (active) | -90.6% (active)
14 | O=C1CCC(N2C(=O)c3cccc(NCCCC4CCN(CCNC(=O)c5cc6c(o5)C(=O)c5ccccc5C6=O)CC4)c3C2=O)C(=O)N1 (stereo not drawn) | 14.5% | 6.28% (active) | -98% (active) | -99.3% (active) | -50.3% (active) | -90.9% (active) | -25.8% (active) | 20.4% | -5.59% (active) | -96.2% (active) | -97.1% (active) | -77.9% (active) | -65.4% (active) | -56.9% (active) | -96% (active) | -79.2% (active)
15 | CN(C)CCC(O)(Cc1ccccc1)c1ccccc1 (stereo not drawn) | 102% | 105% | 103% | 110% | 113% |  | 99.8% | 109% | 96.4% |  | 91.8% | 114% | 110% | 103% | 87% | 
16 | Cc1[nH]c(-c2nc3ccccc3[nH]2)c(C)c1C(=O)N1CCOCC1 | 98.6% | 106% | 98% | 99.8% | 99.4% | 103% | 90.4% | 101% | 99.1% | 99% | 99.7% | 96.3% | 93.3% |  | 97.9% | 105%
17 | CCn1c(Sc2nnc(NC(=O)CCN3CCCC3)s2)nc2c1c(=O)n(C)c(=O)n2C | 111% | 103% | 98.3% | 105% | 115% | 109% | 100% | 109% | 102% | 110% | 107% | 105% | 105% | 105% | 114% | 109%
18 | N=C(N)c1ccc(-c2ccc(-c3ccc(Cl)cc3Cl)o2)nc1 | 1.87% (active) | 1.36% (active) | 77.2% | 22.6% | 25.4% | -3.34% (active) | -15.2% (active) | 71.6% | 59.2% | 94.7% | -92.1% (active) | -68.7% (active) | -54.6% (active) | -75.5% (active) | -34.3% (active) | -35.5% (active)
19 | COc1ccc(C(=O)/C=C/C23c4ccccc4C(c4ccccc42)C2C(=O)NC(=O)C23)cc1 (stereo not drawn) | 75.5% | 88.3% | 91.4% | 88.5% | 98.8% | 95.9% | 77.6% | 90.1% | 86.2% | 97.1% | 101% | 110% | 89% | 83.2% | 100% | 97.3%

From PubChem BioAssay (NCI)
